High-throughput results deposited in PubChem by several laboratories.
The list is not random: actives were taken first. Their share in the collection is about 4.6%.
V-ATPase pH: alters yeast V-ATPase proton transport | S. cerevisiae, pHLuorin cytosolic pH fluorescence | response, % at 10 µM | 0.37% of 350,000 active | AID 504577; in the data active means response mostly above about 7.3%, no sharp cut-off; inactive means mostly below about 5.4%; further: actives read high
tim23-1 inh: inhibits growth of tim23-1 mutant yeast; S. cerevisiae tim23-1 growth, BacTiter-Glo luminescence, 24 h; 1.3% of 330,000 active; inhibition, % at 20 µM; AID 463212;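 active means growth inhibition of the mutant yeast at or above 50%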;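 further: temperature-sensitive mutant grown at 25 °C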
TIM10 inh: growth inhibitors of TIM10 yeast strain; inhibition, % at 10 µM; 1.4% of 330,000 active; S. cerevisiae TIM10 strain growth, BacTiter-Glo luminescence, 24 h;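 active means inhibition of 40% or more at the single tested concentration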;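 further: wild-type TIM10 isogenic control strain grown at permissive 25 °C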
tim10-1 inh: growth inhibitors of tim10-1 mutant yeast | S. cerevisiae tim10-1 ts strain growth, BacTiter-Glo, 24 h | 2.2% of 330,000 active | AID 463190 | inhibition, % at 20 µM;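 active means inhibition of at least 40%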;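 further: mutant grown at 25 °C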
PfHsp90 yeast 2: reduces growth (ATP signal) of yeast expressing P. falciparum Hsp90; S. cerevisiae expressing PfHsp90, BacTiter-Glo ATP, 48 h; yeast lacking PDR1 and PDR3 efflux regulators; inhibition, % at 9.4 µM; 0.32% of 310,000 active;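 active means every replicate shows inhibition above about 80%, whatever the replicate mean, limit read from the data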
SKKanGAS inh: inhibitors of SKKanGAS S. pyogenes growth in kanamycin (SK-promoter or general growth effect); BacTiter-Glo, 6 h; inhibition, % at 7.5 µM; 1.3% of 300,000 active;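 active means mean replicate score, as percent of positive control median, at least 50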;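 further: strain carries kanamycin resistance gene driven by streptokinase promoter and grows in 40 µg/ml kanamycin; loss of luminescence reflects streptokinase promoter inhibition or plain growth inhibition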
tim10-1 conf: confirmation of tim10-1 mutant yeast growth inhibitors; shares compounds with tim10-1 inh; S. cerevisiae tim10-1 ts strain growth, BacTiter-Glo, 24 h; inhibition, % at 20 µM; 56% of 7,400 active; AID 463213;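 active means inhibition of yeast growth at or above a set limit in either of two repeat tests at 20 µM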;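 further: tim10-1 mutant grown at permissive 25 °C to find synthetic lethal compounds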
Large screens that a line does not name were inactive (follow-up assays come after a bar, where shown).

CC(/C=N/Nc1nc(C)cc(=O)[nH]1)=C\c1ccccc1	none (no result: PfHsp90 yeast 2)
Cc1ccc(NC(=O)COc2ccc(Cl)cc2Cl)cc1S(=O)(=O)N1CCOCC1	tim10-1 inh 49 (no result: SKKanGAS inh) | tim10-1 conf inactive
CCOc1ccccc1N1CCN(C(=O)Nc2cccc(Cl)c2)CC1	tim10-1 inh 44 (no result: PfHsp90 yeast 2) | tim10-1 conf inactive
C[C@H](CO)N1C[C@H](C)[C@@H](CN(C)S(=O)(=O)c2cn(C)cn2)Oc2c(NS(=O)(=O)c3cccs3)cccc2C1=O	none (no result: SKKanGAS inh)
Cc1ccc2c(c1)c1c(n2C)-c2[nH]ncc2CC1	tim10-1 inh 55 (no result: PfHsp90 yeast 2) | tim10-1 conf inactive
CC1(C)CCCN(C(=O)c2ccc3c(c2NCCO)C(=O)c2ccccc2C3=O)C1	tim10-1 inh 43 | tim10-1 conf inactive
CCN1CCN(C(=O)Nc2ccccc2OC)CC1	none (no result: SKKanGAS inh)
COc1cc(C2C(C#N)=C(N)OC3=C2C(=O)CC(C)(C)C3)ccc1OCCN1CCOCC1 (stereo not drawn)	none
Cc1ccc(SCC2(O)CCN(S(=O)(=O)c3ccc(Cl)cc3)CC2)cc1	tim10-1 inh 41 (no result: PfHsp90 yeast 2) | tim10-1 conf inactive
CCc1ccc(NC(=O)c2cc(C)on2)cc1	none (no result: PfHsp90 yeast 2)
O=C(O)c1ccc(Cl)c2c1C1C=CCC1C(c1ccccn1)N2 (stereo not drawn)	tim10-1 inh 43 (no result: V-ATPase pH, PfHsp90 yeast 2) | tim10-1 conf inactive
COc1ccc(C(CNC(=O)c2oc3cc(Br)ccc3c2C)N2CCCCC2)cc1 (stereo not drawn)	tim10-1 inh 42.0 | tim10-1 conf inactive
CN(CC(=O)Nc1ccc(Cl)c(Cl)c1)C1CCCCC1	none
CCC(=O)Nc1cccc(C(=O)c2ccccc2)c1	none
O=C1c2cccnc2C(Nc2ccc(Br)cc2)N1Cc1cccs1 (stereo not drawn)	tim10-1 inh 41 (no result: PfHsp90 yeast 2) | tim10-1 conf inactive
O=C(NCc1cccnc1)/C(=C/c1ccc(-c2cccc(C(F)(F)F)c2)o1)NC(=O)c1ccccc1	none (no result: PfHsp90 yeast 2)
COc1cc2c(cc1NC(=O)CSc1nc3ccccc3[nH]1)oc1ccccc12	tim10-1 inh 41 | tim10-1 conf inactive
Cc1cccc2c(N=O)c(O)n(CCc3ccccc3)c12	tim10-1 inh 41.0 | tim10-1 conf inactive
COc1ccc(C(=O)CNc2ccc(C)cc2C)cc1	none
Cc1ccc(C(=O)Nc2ccccc2C(=O)N2CCCC(C)C2)cc1 (stereo not drawn)	none
CCc1cc(=O)oc2cc(OCC(=O)NC3CC(C)(C)NC(C)(C)C3)ccc12	none
Cc1cccc(N2CCN(C(=O)c3ccc(-n4cncn4)c([N+](=O)[O-])c3)CC2)c1C	none
CC(=C/c1ccc(C(C)C)cc1)/C=N/NC(=O)CSc1ccccn1	tim10-1 inh 47, SKKanGAS inh 68 | tim10-1 conf inactive
COC(=O)c1cccc(NC(=S)Nc2ccccc2Cl)c1	none
FC(F)(F)c1cccc(NC(=S)NCc2ccc(Cl)cc2)c1	tim10-1 inh 42.9, SKKanGAS inh 73.0 | tim10-1 conf inactive
FC(F)(F)c1cnc(Sc2nc3nccc(-c4ccc(Cl)cc4)n3n2)c(Cl)c1	tim10-1 inh 41 | tim10-1 conf inactive
Cc1nn(-c2ccc(F)cc2)c(Cl)c1/C=N/NC(=O)c1cccs1	none
COc1ccc(C(=O)/C(=C/O)N=Nc2ccc(F)cc2)cc1	tim10-1 inh 45.0 | tim10-1 conf inactive
Cc1nc([N+](=O)[O-])c(C(=O)OCc2cccc(Br)c2)n1C	tim10-1 inh 43 (no result: PfHsp90 yeast 2) | tim10-1 conf 33
CC1CN(CC(O)COc2ccc(C#N)cc2)CCN1CC(O)COc1ccc(C#N)cc1 (stereo not drawn)	none
S=c1[nH]nc(-c2cc(-c3ccccc3)n[nH]2)n1/N=C/C(Br)=C/c1ccccc1	tim10-1 inh 46.9 (no result: PfHsp90 yeast 2) | tim10-1 conf 42.7
COc1ccc(-c2ccnc3nc(Sc4ncc(C(F)(F)F)cc4Cl)nn23)cc1	tim10-1 inh 51 | tim10-1 conf inactive
COc1ccc(-c2cn3ccccc3n2)cc1OC	none
C=Cc1ncc(OC)c2c1[nH]c1ccccc12	tim10-1 inh 44 | tim10-1 conf 37
O=C(CCN1C(=O)/C(=C/c2ccccc2)SC1=S)N1CCCCCC1	tim10-1 inh 44 | tim10-1 conf 36
Cc1ccc2c(c1)N(C(=O)CCC(=O)N1CCC(C(N)=O)CC1)CC(C)O2 (stereo not drawn)	none
COc1ccc(/C=N/c2c(-c3ccc(OC)cc3)nc3n2CCS3)cc1	tim10-1 inh 40 | tim10-1 conf inactive
CCOc1ccc(NC(=S)NC23CC4CC(CC(C4)C2)C3)cc1	none
CCCCn1nnc(NC(=O)c2ccc(-c3cccc([N+](=O)[O-])c3)o2)n1	none (no result: V-ATPase pH, PfHsp90 yeast 2)
CCCCOC(=O)Nc1cccc(C(=O)OCC)c1	tim10-1 inh 46.0 | tim10-1 conf inactive
CC(C)C(=O)N1CCN(c2ccccc2NC(=O)c2ccc([N+](=O)[O-])o2)CC1	tim10-1 inh 59 | tim10-1 conf 56
Cc1cnn(-c2cc(Oc3ccccc3)ncn2)c1	tim10-1 inh 48.9 | tim10-1 conf inactive
CCS(=O)(=O)c1ccc(N=Nc2ccc(O)c3ncccc23)c(OC)c1	none
NC(=S)Nc1ccc(Cl)c(Cl)c1	none
O=C(/C=C\N1CCOCC1)c1ccc(Br)cc1	none
CC(=O)Nc1ccc(NC(=O)C(OC(=O)c2ccccc2)C(OC(=O)c2ccccc2)C(=O)O)cc1 (stereo not drawn)	none (no result: PfHsp90 yeast 2)
CC(=O)Oc1oc(-c2ccccc2)nc1/C=N/c1ccccn1	none
CCOC(=O)/C(C#N)=C1/C(=O)N(Cc2ccccc2)c2ccccc21	tim10-1 inh 49.4 (no result: SKKanGAS inh) | tim10-1 conf inactive
CCC(=NCc1ccccc1)c1c(C(F)(F)F)[nH]n(-c2nc3ccccc3s2)c1=O	tim10-1 inh 45.7 | tim10-1 conf 35.3
COc1cccc(NC(=S)N/N=C2/CCCCc3ccccc32)c1	none (no result: tim23-1 inh, TIM10 inh, tim10-1 inh)
O=S(=O)(/N=C(\Sc1ccccc1)c1ccccc1)c1ccc(Cl)cc1	none
COc1ccc(-c2nc3ccccc3c(=O)n2N)cc1	none
Cc1sc(NC(=O)c2ccco2)c(C(c2cccnc2)N2CCCC2)c1C (stereo not drawn)	tim10-1 inh 52 (no result: PfHsp90 yeast 2) | tim10-1 conf 45
CCC(C)NC(=O)c1c(N)n(/N=C/c2ccccn2)c2nc3ccccc3nc12 (stereo not drawn)	tim10-1 inh 41.6, SKKanGAS inh 86.6 | tim10-1 conf inactive
Fc1ccc(CNC(=S)Nc2cccc(C(F)(F)F)c2)cc1	tim10-1 inh 51.5 | tim10-1 conf 43.0
CSc1ccc(/C=C/C(=O)c2ccc(NC(=O)C(C)C)cc2)cc1	tim10-1 inh 42 | tim10-1 conf 40
C[C@H]1CN([C@@H](C)CO)C(=O)CCCn2nncc2CO[C@H]1CN(C)S(=O)(=O)c1ccc(Oc2ccccc2)nc1	none (no result: tim23-1 inh, TIM10 inh, tim10-1 inh, PfHsp90 yeast 2, SKKanGAS inh)
CCS(=O)(=O)N1Cc2ccccc2CC1C(=O)NCC12CC3CC(CC(C3)C1)C2 (stereo not drawn)	tim10-1 inh 40 | tim10-1 conf inactive
CCCCOc1ccc(S(=O)(=O)NNC(=O)C2Cc3c(ccc4ccccc34)O2)cc1 (stereo not drawn)	tim10-1 inh 45.2 (no result: PfHsp90 yeast 2) | tim10-1 conf inactive
